Measured values: PubChem BioAssay (Tox21)
Results filed as inconclusive are left out. Activity calls are given as the source filed them. Unless noted, calls follow the shape of the dose curve; as a rule, active = well fitted curve in the direction sought with a large enough effect in the repeat runs; inconclusive = weak or mixed curves; inactive = no such curve, though single readings can be large; an effect the other way counts as inactive or inconclusive.

Experiments:
[1] = qHTS assay to identify small molecule antagonists of the sonic hedgehog signaling (Shh) pathway (AID 1259369; calls by dose curve; also: nearly all actives have a fitted effect of over 45% in size)
Outline: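 NIH/3T3-derived Gli1-Luc reporter cells plated 4 h, dosed with compound, then stimulated with conditioned medium for 24 h at 37 C. Firefly luciferase luminescence read after 30 min with detection reagent at room temperature.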

[2] = molecular target: Estrogen receptor beta (Homo sapiens) (UniProt Q92731); test: qHTS assay to identify small molecule antagonists of the estrogen receptor beta (ER-beta) signaling pathway (AID 1259378; active = well fitted inhibition curve with a large enough effect in the signal ratio in the repeat runs, not every such curve was filed as active; the % refers to the signal ratio)
Estrogen receptor beta (Homo sapiens), sequence (Q92731 whole entry, looked up): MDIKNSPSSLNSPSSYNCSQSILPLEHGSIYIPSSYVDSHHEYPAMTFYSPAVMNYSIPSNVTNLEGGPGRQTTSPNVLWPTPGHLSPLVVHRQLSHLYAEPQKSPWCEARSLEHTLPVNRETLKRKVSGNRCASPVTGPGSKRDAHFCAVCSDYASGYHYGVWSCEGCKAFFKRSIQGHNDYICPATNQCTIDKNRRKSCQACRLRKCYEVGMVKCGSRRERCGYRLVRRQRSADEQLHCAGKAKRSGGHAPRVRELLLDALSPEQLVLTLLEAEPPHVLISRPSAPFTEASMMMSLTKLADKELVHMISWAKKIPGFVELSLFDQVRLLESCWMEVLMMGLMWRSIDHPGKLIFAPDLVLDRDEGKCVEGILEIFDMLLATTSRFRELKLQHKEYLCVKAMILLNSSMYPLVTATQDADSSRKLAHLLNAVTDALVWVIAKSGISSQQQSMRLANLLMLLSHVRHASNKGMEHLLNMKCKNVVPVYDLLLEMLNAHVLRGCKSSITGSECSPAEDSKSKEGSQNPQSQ
Outline: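 ER-beta-UAS-bla HEK293T (GripTite) cells in 2% charcoal-stripped FBS medium were preincubated 6 hr at 37C, dosed with compound, then stimulated with 1 nM E2 (final) for 16 hr; beta-lactamase reporter read by B/G FRET fluorescence after 2 hr substrate loading.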

[3] = qHTS assay to identify small molecule agonists of the androgen receptor (AR) signaling pathway in the presence of an antagonist - cell viability counter screen (AID 1259379);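 also: MDA-kb2 human breast cancer cells carrying an MMTV luciferase reporter; series mostly up to about 92 µM; nearly all actives have a fitted effect of over 25% in size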
Outline: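 MDA-kb2 cells (MMTV-luciferase, AR/GR), 3,000/well, 5 h attachment, then 3.0 µM nilutamide (final) and compounds at 15 concentrations. Viability by CellTiter-Fluor fluorescence after 16 h at 37 °C, 0% CO2, in the reporter wells.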

[4] = qHTS assay to identify small molecule agonists of the estrogen receptor beta (ER-beta) signaling pathway - cell viability counter screen (AID 1259380); also: nearly all actives have a fitted effect of over 30% in size
Outline: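 ER-beta-UAS-bla HEK293T cells in medium with 2% charcoal-stripped FBS, pre-incubated 6 hr, then treated 16 hr at 37C. Cytotoxicity read in the same wells by CellTiter-Glo luminescence after 30 min at room temperature.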

[5] = qHTS assay to identify small molecule antagonists of the estrogen receptor beta (ER-beta) signaling pathway - cell viability counter screen (AID 1259382); also: series mostly up to about 92 µM; nearly all actives have a fitted effect of over 55% in size
Outline: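 ER-beta-UAS-bla HEK293T cells in 2% charcoal-stripped FBS medium, treated with compound plus 1 nM 17-beta-estradiol for 16 h at 37C. Viability read by CellTiter-Glo luminescence after 30 min at room temperature in the same wells.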

[6] = molecular target: Thyrotropin receptor (Homo sapiens) (UniProt P16473); test: qHTS assay to identify small molecule antagonists of the thyroid stimulating hormone receptor (TSHR) signaling pathway (AID 1259385; calls by dose curve; also: nearly all actives have a fitted effect of over 20% in size)
Thyrotropin receptor (Homo sapiens), sequence (P16473 whole entry, looked up): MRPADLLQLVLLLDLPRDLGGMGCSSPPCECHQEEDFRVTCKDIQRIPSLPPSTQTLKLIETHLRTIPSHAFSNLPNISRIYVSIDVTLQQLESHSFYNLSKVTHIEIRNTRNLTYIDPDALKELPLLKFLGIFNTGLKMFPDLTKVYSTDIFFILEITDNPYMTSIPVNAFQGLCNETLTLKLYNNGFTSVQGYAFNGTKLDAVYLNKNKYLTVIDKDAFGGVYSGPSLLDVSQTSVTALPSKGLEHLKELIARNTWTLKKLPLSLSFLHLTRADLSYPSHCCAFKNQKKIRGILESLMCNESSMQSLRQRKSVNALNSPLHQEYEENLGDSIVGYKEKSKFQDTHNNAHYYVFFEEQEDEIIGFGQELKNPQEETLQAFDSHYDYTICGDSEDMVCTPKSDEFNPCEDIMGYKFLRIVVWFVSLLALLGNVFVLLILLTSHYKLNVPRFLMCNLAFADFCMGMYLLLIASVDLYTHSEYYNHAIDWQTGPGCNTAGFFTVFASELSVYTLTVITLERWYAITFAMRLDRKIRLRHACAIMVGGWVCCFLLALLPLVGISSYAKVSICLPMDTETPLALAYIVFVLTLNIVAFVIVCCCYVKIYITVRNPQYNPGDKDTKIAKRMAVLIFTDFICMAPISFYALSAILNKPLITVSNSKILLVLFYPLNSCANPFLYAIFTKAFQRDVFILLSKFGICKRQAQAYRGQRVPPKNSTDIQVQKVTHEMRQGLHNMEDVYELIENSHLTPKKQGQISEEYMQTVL
Outline: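 TSHR-HEK293 cells were plated and held 18 h at 37C/5% CO2, then given compound plus Ro20-1724 and stimulated with TSH at 1.5 ng/mL final. After 30 min at room temperature, cAMP was detected with cAMP-d2/anti-cAMP-cryptate (1 h) by fluorescence.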

[7] = qHTS assay to identify small molecule agonists of the estrogen receptor alpha (ER-alpha) signaling pathway in the presence of an antagonist - cell viability counter screen (AID 1259386);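 also: series mostly up to about 92 µM; cells exposed to compounds for 22 h at 37 °C before the viability read; nearly all actives have a fitted effect of over 30% in size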
Outline: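 Cell viability in VM7Luc4E2 cells (endogenous full-length ER-alpha) measured by CellTiter-Fluor fluorescence in the same wells as the luciferase screen. Cells pre-cultured 5 days in charcoal-stripped serum, then treated 22 h with compounds at 15 concentrations plus 10.0nM ICI-182,780.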

[8] = qHTS assay to identify small molecule antagonists of the progesterone receptor (PR) signaling pathway - cell viability counter screen (AID 1346798); also: series mostly up to about 92 µM; nearly all actives have a fitted effect of over 50% in size
Outline: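 Measures cytotoxicity in parallel with the PR antagonist reporter read: HEK293T PR-UAS-bla cells get compound and R5020 for 16 hr, and remaining viable cells are quantified by CellTiter-Glo luminescence.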

[9] = qHTS assay to identify small molecule antagonists of the TGF-beta/Smad signaling pathway - cell viability counter screen (AID 1346824); also: nearly all actives have a fitted effect of over 50% in size
Outline: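 SBE-bla HEK 293T cells were plated overnight at 37 C, then given compounds in DMSO plus TGF-beta1 (added as 0.25 ng/mL solution) for 5 hr. After the bla read, CellTiter-Glo was added to the same wells and luminescence read after 30 min at room temperature.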

[10] = qHTS assay to identify small molecule agonists of the TGF-beta/Smad signaling pathway (AID 1346859; active = well fitted activation curve with a large enough effect in the signal ratio in the repeat runs, not every such curve was filed as active; the % refers to the signal ratio; also: series mostly up to about 77 µM)
Outline: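 Beta-lactamase reporter activity downstream of Smad binding elements was measured in stably transfected HEK 293T cells; compounds were incubated for 5 hr, substrate for 2 hr at room temperature.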

[11] = Human pregnane X receptor (PXR) small molecule agonists, qHTS cell viability counter screen (AID 1346977); also: nearly all actives have a fitted effect of over 50% in size
Outline: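 After a 5hr pre-incubation, PXR-Luc HepG2 cells received compounds plus positive control in DMSO and were kept 24hr at 37C. Cell viability was quantified by fluorescence from CellTiter-Fluor added for the final hour.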

[12] = molecular target: Estrogen receptor (Homo sapiens) (UniProt P03372); test: qHTS assay to identify small molecule agonists of the estrogen receptor alpha (ER-alpha) signaling pathway in the presence of an antagonist (AID 1259383; calls by dose curve; also: top concentration of the series differs between compounds; nearly all actives have a fitted effect of over 15% in size)
Estrogen receptor (Homo sapiens), sequence (P03372 whole entry, looked up): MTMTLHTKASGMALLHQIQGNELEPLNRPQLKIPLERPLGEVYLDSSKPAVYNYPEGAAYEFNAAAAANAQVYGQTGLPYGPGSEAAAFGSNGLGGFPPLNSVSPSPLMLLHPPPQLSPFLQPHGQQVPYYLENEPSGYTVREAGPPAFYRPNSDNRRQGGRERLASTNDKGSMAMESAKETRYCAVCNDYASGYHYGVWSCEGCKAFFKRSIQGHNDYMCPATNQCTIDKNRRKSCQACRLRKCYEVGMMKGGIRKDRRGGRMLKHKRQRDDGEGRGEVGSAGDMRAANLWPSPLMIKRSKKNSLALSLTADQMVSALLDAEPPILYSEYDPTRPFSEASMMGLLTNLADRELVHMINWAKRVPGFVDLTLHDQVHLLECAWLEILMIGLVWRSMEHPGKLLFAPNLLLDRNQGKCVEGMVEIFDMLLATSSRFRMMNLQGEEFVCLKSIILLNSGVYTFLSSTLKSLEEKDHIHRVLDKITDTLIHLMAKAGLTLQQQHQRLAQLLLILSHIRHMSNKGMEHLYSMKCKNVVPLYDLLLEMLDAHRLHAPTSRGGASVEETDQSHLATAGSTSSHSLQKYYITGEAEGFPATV
Outline: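 VM7Luc4E2 cells express endogenous full-length ER-alpha with an ERE-luciferase reporter and were hormone-deprived for 5 days. Compounds at 15 concentrations were added with 10.0nM ICI-182,780 for 22hr at 37C. Luminescence was read with ONE-Glo.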

[13] = qHTS assay to identify small molecule agonists or antagonists of the thyroid stimulating hormone receptor (TSHR) signaling pathway - wild type cell line counter screen (AID 1259384; calls by dose curve)
Outline: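 Wild-type HEK293 cells were plated 18 h at 37 C/5% CO2, pin-dosed with compound plus Ro20-1724 medium, held 30 min at room temperature, then given cAMP-d2 and anti-cAMP-cryptate; fluorescence was read after 1 h. Fifteen concentrations, triplicate.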

[14] = molecular target: Progesterone receptor (Homo sapiens) (UniProt P06401); test: qHTS assay to identify small molecule agonists of the progesterone receptor (PR) signaling pathway (AID 1346784; calls by dose curve; also: nearly all actives have a fitted effect of over 30% in size)
Progesterone receptor (Homo sapiens), sequence (P06401 whole entry, looked up): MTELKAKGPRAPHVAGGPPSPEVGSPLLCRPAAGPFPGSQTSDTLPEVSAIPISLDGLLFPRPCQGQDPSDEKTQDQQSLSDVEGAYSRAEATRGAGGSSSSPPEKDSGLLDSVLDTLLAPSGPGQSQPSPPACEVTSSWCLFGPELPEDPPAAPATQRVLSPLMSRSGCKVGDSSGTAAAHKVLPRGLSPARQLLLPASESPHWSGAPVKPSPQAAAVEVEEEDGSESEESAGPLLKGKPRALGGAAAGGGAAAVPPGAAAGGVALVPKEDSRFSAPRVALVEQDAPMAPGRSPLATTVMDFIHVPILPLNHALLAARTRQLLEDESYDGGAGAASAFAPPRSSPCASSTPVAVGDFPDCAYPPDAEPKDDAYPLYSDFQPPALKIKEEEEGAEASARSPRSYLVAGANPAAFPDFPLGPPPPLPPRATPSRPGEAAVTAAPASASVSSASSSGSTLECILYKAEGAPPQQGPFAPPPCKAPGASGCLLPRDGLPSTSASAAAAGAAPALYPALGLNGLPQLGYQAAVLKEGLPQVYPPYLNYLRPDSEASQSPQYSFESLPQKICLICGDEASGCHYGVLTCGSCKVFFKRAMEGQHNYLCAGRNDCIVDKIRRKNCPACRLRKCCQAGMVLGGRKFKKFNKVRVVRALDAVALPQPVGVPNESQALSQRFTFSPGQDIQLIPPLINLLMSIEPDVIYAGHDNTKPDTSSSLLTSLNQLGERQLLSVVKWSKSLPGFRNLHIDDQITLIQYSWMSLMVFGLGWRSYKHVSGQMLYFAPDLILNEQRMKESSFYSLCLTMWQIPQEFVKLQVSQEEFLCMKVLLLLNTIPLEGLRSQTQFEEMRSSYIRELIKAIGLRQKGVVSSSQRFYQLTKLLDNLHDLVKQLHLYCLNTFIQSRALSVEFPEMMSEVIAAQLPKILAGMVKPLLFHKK
Outline: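 Seed PR-UAS-bla HEK 293T cells (2% charcoal-stripped FBS), incubate 6 hr at 37C; add compounds in DMSO, 16 hr at 37C; add LiveBLAzer B/G substrate, 2 hr RT; read fluorescence intensity.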

[15] = molecular target: Progesterone receptor (Homo sapiens) (UniProt P06401); test: qHTS assay to identify small molecule antagonists of the progesterone receptor (PR) signaling pathway (AID 1346795; active = well fitted inhibition curve with a large enough effect in the signal ratio in the repeat runs, not every such curve was filed as active; the % refers to the signal ratio)
Outline: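 Screening used a GripTite HEK293T line with PR-responsive UAS-beta-lactamase. Cells were challenged with compound in the presence of 1 nM R5020 final for 16 hr at 37C; B/G FRET substrate, 2 hr room temperature, fluorescence.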

[16] = qHTS assay to identify small molecule agonists of the progesterone receptor (PR) signaling pathway - cell viability counter screen (AID 1346799; calls by dose curve; also: nearly all actives have a fitted effect of over 45% in size)
Outline: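 Using the same plates as the PR reporter screen, HEK293T PR-UAS-bla cells received compounds for 16 hr at 37C and were then lysed with CellTiter-Glo; luminescence was read 30 min later at room temperature.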

[17] = qHTS assay to identify small molecule agonists of the TGF-beta/Smad signaling pathway - cell viability counter screen (AID 1346829); also: top concentration of the series differs between compounds; nearly all actives have a fitted effect of over 45% in size
Outline: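 In parallel with the Smad reporter read, viability of HEK 293T cells stably carrying SBE-bla is quantified by ATP luminescence following 5 hr compound treatment.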

[18] = molecular target: Thyrotropin-releasing hormone receptor (Homo sapiens) (UniProt P34981); test: qHTS assay to identify small molecule antagonists of the thyrotropin-releasing hormone receptor (TRHR) signaling pathway (AID 1346877; active = well fitted inhibition curve with a large enough effect in the repeat runs, not every such curve was filed as active; also: series mostly up to about 51 µM)
Thyrotropin-releasing hormone receptor (Homo sapiens), sequence (P34981 whole entry, looked up): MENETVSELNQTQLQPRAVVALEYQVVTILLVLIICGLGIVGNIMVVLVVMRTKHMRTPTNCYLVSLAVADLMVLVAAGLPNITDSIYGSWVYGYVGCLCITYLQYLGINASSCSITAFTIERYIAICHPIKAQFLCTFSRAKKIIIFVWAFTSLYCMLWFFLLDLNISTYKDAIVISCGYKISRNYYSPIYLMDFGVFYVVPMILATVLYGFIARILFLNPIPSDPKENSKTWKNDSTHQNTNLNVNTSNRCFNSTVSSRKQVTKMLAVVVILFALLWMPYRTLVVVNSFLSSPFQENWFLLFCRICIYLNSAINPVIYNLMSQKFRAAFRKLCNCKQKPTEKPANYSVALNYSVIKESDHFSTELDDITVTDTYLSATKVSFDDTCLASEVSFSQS
Outline: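 TRHR-expressing HEK293 cells loaded with calcium dye for 2 h at 37 C; compounds pre-incubated 5 min at room temperature before TRH challenge at 1 nM final. Intracellular calcium fluorescence read kinetically for 3 min; 15 concentrations in triplicate.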

[19] = molecular target: Thyrotropin-releasing hormone receptor (Homo sapiens) (UniProt P34981); test: qHTS assay to identify small molecule agonists of the thyrotropin-releasing hormone receptor (TRHR) signaling pathway (AID 1346891; calls by dose curve; also: series mostly up to about 58 µM)
Outline: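 Overnight-plated (18 h, 37 °C, 5% CO2) TRHR-Hek293 cells; 2 h calcium dye at 37 °C; compound in DMSO; 3-min kinetic fluorescence read.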

Measured: Potency

CC(=O)OCC(=O)[C@@]1(O)CCC2C3CCC4=CC(=O)CC[C@]4(C)C3[C@@H](O)C[C@@]21C (stereo not given in full)
not listed: [12] | [13] | [14] | [15] | [16] | [17] | [18] | [19]
inactive: all other assays above

CCOC(=O)C(=O)OCC
not listed: [4] | [9] | [18] | [19]
inactive: all other assays above

CC(C)CCCC(C)N (stereo not given)
not listed: [2] | [16]
inactive: all other assays above

CC(=O)OCC(=O)[C@@]1(O)CC[C@H]2[C@@H]3CCC4=CC(=O)CC[C@]4(C)[C@H]3C(=O)C[C@@]21C
not listed: [6] | [13] | [15] | [17] | [18] | [19]
inactive: all other assays above

CC1(C)CO[C@@H](CC(=O)O)CN1
inactive: all assays above

OCCOc1ccc(OCCO)cc1
not listed: [2] | [10] | [17] | [18] | [19]
inactive: all other assays above

CCc1ccc(O)c(OC)c1
not listed: [9] | [12] | [15] | [17]
inactive: all other assays above

CCCCCCOC(=O)CCCCC(=O)OCCCCCC
not listed: [4] | [9] | [10]
inactive: all other assays above
